# Reference: article PMC13423814
# Experiments:
# [1] = biological target: Histone H4 (UniProt P62805)
# [2] = biological target: Heterogeneous nuclear ribonucleoprotein A/B (UniProt Q99729)
# [3] = biological target: Heterogeneous nuclear ribonucleoprotein A0 (UniProt Q13151)
# [4] = biological target: Heterogeneous nuclear ribonucleoprotein U (UniProt Q00839)
# [5] = biological target: Non-POU domain-containing octamer-binding protein (UniProt Q15233)
# [6] = biological target: Polypyrimidine tract-binding protein 1 (UniProt P26599)
# [7] = biological target: Heterogeneous nuclear ribonucleoproteins C1/C2 (UniProt P07910)
substance,measurement,setting,value
"SWI/SNF-related matrix-associated actin-dependent regulator of chromatin subfamily A member 2, P51531",listed as a hit,[1],yes
"Heterogeneous nuclear ribonucleoproteins C1/C2, P07910",listed as a hit,[2],yes
same,listed as a hit,[3],yes
same,listed as a hit,[4],yes
same,listed as a hit,[5],yes
same,listed as a hit,[6],yes
"Heterogeneous nuclear ribonucleoprotein R, O43390",listed as a hit,[7],yes
